# CYP2C19 inh: blockers of cytochrome P450 2C19 activity – biochemical, luminescence, ADME assay, primary screen | P33261 | CYP2C19 Supersomes, luciferin-H EGE luminescence, 30 min | inhibition, % at 5 µM | 21% of 96,000 active;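 active = CYP2C19 inhibition above a set limit at 5 µM in the primary screen, cut at about 50% in these data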;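 note: plate controls were negative control wells for no effect and 2.5 mM tranylcypromine positive control for full effect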
# Target sequence (P33261 whole entry, looked up): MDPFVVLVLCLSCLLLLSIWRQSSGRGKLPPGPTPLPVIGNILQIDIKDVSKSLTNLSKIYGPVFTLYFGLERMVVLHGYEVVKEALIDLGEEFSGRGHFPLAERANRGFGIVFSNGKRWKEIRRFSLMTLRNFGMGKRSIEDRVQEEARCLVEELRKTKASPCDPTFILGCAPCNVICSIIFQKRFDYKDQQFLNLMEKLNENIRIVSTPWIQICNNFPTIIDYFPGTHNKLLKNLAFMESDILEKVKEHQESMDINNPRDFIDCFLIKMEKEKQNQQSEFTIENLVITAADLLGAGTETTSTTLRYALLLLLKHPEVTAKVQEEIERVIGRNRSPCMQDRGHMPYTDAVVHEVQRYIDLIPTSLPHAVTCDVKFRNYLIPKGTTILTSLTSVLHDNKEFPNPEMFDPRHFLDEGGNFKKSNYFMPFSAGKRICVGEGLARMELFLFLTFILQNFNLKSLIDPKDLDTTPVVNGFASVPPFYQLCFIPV
# CYP2C19 act: human CYP2C19 activators, primary screen, biochemical, luminescence | recombinant CYP2C19, luciferin-H EGE luminescence; hits give high values; 0 = fully inhibited enzyme, 1 = untreated enzyme | activation factor at 5 µM | 96,000 tested, under 10 active | AID 1025, 2008;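 active = activation factor of at least 2 at 5 µM in the primary screen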;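 note: 0 = wells with 2.5 mM tranylcypromine and 1 = vehicle-only wells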
# CYP2C9 inhib: blockers of cytochrome P450 2C9 activity – biochemical, luminescence, ADME assay, primary screen | CYP2C9 Supersomes, luciferin-H conversion | inhibition, % at 5 µM | 20% of 96,000 active | AID 777, 2007;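 active = blocking of liver enzyme CYP2C9 beyond about 50% at 5 µM, limit read from the data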
# PostGolgi ctrl: growth inhibition of yeast control strain, primary screen, counter-screen for post-Golgi transport modulator project. AID 738, 2007. efflux-deficient yeast background strain, growth absorbance A615, 16 h. 5% of 98,000 active. inhibition, % at 10 µM
# PostGolgi yeast: phenotypic screen on post-Golgi transport, primary screen; post-Golgi transport phenotypic cell assay; inhibition, % at 10 µM; 0.9% of 98,000 active;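 note: yeast cells grown in 1536-well plates; yeast grown about 18 h at 30C before absorbance read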
# CYP2C9 activ: human CYP2C9 activators, primary screen, biochemical, luminescence | recombinant CYP2C9, luciferin-H conversion; hits give high values; factor 1 = untreated enzyme, 0 = blocked | 1.4% of 96,000 active | AID 1024, 2008 | Cytochrome P450 2C9 (Homo sapiens), P11712 | activation factor at 5 µM;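 active = activation factor of 2 or more for CYP2C9 at a 5 µM dose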;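 note: 0 = sulfaphenazole-blocked wells and 1 = vehicle-only wells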
# * = called active by the depositor; . = no result given. Rows were chosen to be rich in hits. Some 32% of all compounds tested hit in one or more screens of this group. Cut-off read from the data, not from the text of the source, unless noted: active = inhibition above about 30%; inactive = the rest.
SMILES,CYP2C19 inh,CYP2C19 act,CYP2C9 inhib,PostGolgi ctrl,PostGolgi yeast,CYP2C9 activ
O=C1c2ccccc2C(=O)N1Cc1ccco1,34,0.7,-4,-3,13,1
O=C1NC2(CCCCC2)C(=O)N1/N=C/c1ccc(O)cc1O,13,0.9,-219,6,-1,3.2*
Cc1sc(NC(=O)c2ccco2)c(CN2CCCCC2)c1C,2,1,11,24,-8,0.9
COC(=O)c1oc2ccc(Br)cc2c1NC(=O)c1ccccc1,7,0.9,-4,7,-5,1
COc1cc(C2C(C(=O)c3cccs3)=C(O)C(=O)N2Cc2ccco2)cc(OC)c1OC (stereo not given),-2,1,22,3,1,0.8
CCn1c(SCC(=O)Nc2ccc3c(c2)OCO3)nnc1-c1ccccc1O,76*,0.2,79*,-5,-3,0.2
COc1ccc(C(=O)CSc2nnc(Cn3nnc4ccccc43)n2C)cc1,16,0.8,28,10,-6,0.7
COc1cccc(-c2noc(Cn3nc(C)c([N+](=O)[O-])c3C)n2)c1,56*,0.4,31,-2,-7,0.7
O=C(Nc1ccccc1)N1CCCC(c2nc(-c3cccs3)no2)C1 (stereo not given),87*,0.1,48,27,2,0.5
Cc1ccc(C(=O)/C=C/c2ccc(Br)cc2)o1,13,0.9,8,9,-5,0.9
CCOC(=O)c1cnc(SCc2ccccc2)nc1N,14,0.9,-4,24,3,1
CN(Cc1ccccc1)Cc1nc2c(c(=O)n(C)c(=O)n2C)n1Cc1ccc(Cl)cc1,22,0.8,50*,31*,1,0.5
OCCN1CCOCCN(CCO)CCN(CCO)CC1,-12,1.1,-8,1,22,1.1
CCC(C)(C)n1nnnc1C(c1cccc(C#N)c1)N1CCN(c2cccc(C)c2C)CC1 (stereo not given),29,0.7,27,13,0,0.7
C=C1N(c2ccc(Cl)cc2)C(=O)OC1(C)C,58*,0.4,27,2,-11,0.7
Cc1ccc2cccc(S(=O)(=O)Nc3ccc4c(c3)OCO4)c2n1,100*,0,25,13,0,0.7
CCN1C(=O)C2C(c3ccccc3F)NC(Cc3ccc(O)cc3)(C(=O)OC)C2C1=O (stereo not given),10,0.9,0,-6,-11,1
Cc1cc(NS(=O)(=O)c2ccc(NC(=O)c3cc4ccccc4o3)cc2)nc(C)n1,4,1,31,5,3,0.7
CC(OC(=O)CN1C(=O)NC(C)(C)C1=O)C(=O)c1ccccc1 (stereo not given),60*,0.4,24,-2,1,0.8
O=C(Nc1nccs1)c1ccc(COc2ccc(F)cc2)o1,14,0.9,10,-5,-5,0.9
Cc1cc(C(F)F)n2nc(C(=O)Nc3sc4c(c3C#N)CCC(C)C4)nc2n1 (stereo not given),-7,1.1,-3,33*,30*,1
O=C(NC1CCCCC1)C1CCCN1C(=O)NCc1ccccc1 (stereo not given),9,0.9,24,-5,-7,0.8
CC1CN(C(=O)CSc2nc(-c3ccc(F)cc3)cs2)CC(C)O1 (stereo not given),79*,0.2,10,2,-3,0.9
O=S(=O)(CCc1ccccc1)/N=C/c1cccs1,-9,1.1,-21,.,.,1.2
Cc1ccc2nc3c(cc2c1)CN(Cc1ccco1)C(=NCC1CCCO1)S3 (stereo not given),52*,0.5,79*,43*,-1,0.2
SMILES,CYP2C19 inh,CYP2C19 act,CYP2C9 inhib,PostGolgi ctrl,PostGolgi yeast,CYP2C9 activ
O=C(CCNc1ccccc1)c1ccc2c(c1)OCO2,63*,0.4,48,4,-8,0.5
COC(=O)C(CCCCNC(=O)OCc1ccccc1)NC(=O)CN (stereo not given),51*,0.5,44,7,32*,0.6
CN(C)S(=O)(=O)c1ccc2c(c1)c(=O)c(C(=O)N1CCN(c3ccccn3)CC1)cn2C,-10,1.1,-1,6,6,1
Cc1cc(OCC(=O)NCCN2CCOCC2)cc(C)c1Br,99*,0,-107,18,2,2.1*
O=C(Nc1sc2c(c1C(=O)NC1CC1)CCCCCC2)c1ccco1,10,0.9,33,57*,16,0.7
Cc1ccc2nc(C3CCN(C(=O)c4ccco4)CC3)[nH]c2c1,6,0.9,26,-1,-2,0.7
CCOc1c(Br)cc(CNc2ccc3c(c2)OCCO3)cc1OC,86*,0.1,86*,0,-4,0.1
Cn1cc(Cl)c(C(=O)OCC(=O)Nc2ccccc2)n1,83*,0.2,22,1,-4,0.8
S=c1[nH]nc(-c2ccncc2)n1Cc1ccccc1,-6,1.1,31,12,0,0.7
Cc1ccc(-c2nc(C#N)c(NCc3cccc4c3OCO4)o2)cc1,-5,1.1,39,20,1,0.6
CC(C)(CO)N=Cc1c(O)[nH]c2ccccc12,4,1,4,2,-2,1
CCOC(=O)Nc1sc(NS(=O)(=O)c2ccccc2)nc1C,0,1,81*,8,6,0.2
CCc1nn(-c2cc(Cl)ccc2OC)c2c1C(=O)CCC2,34,0.7,16,-8,-3,0.8
CC1Cc2ccccc2N1C(=O)COC(=O)c1cccnc1Cl (stereo not given),53*,0.5,4,1,-1,1
C/C=C/c1ccc(OCCCCN2C(=O)NC(C)(C)C2=O)c(OC)c1,33,0.7,22,21,-12,0.8
O=C(Nc1nnc(-c2ccc3c(c2)CCCC3)o1)C1COc2ccccc2O1 (stereo not given),4,1,9,72*,100*,0.9
CC(C)NC(=O)CSc1nncn1-c1ccccc1,-7,1.1,-7,33*,4,1.1
CC(Oc1ccc(Cl)cc1Cl)C(=O)NCCCN1CCOCC1 (stereo not given),58*,0.4,-10,22,8,1.1
CC1CC(C)CN(C(=O)CSc2nnc(-c3ccc(Cl)cc3)o2)C1 (stereo not given),81*,0.2,6,16,-12,0.9
Cc1ccc(N2C(=O)C3CC(c4ccccc4)=C4C5C=CC(C6C(=O)N(c7ccc(C)cc7C)C(=O)C56)C4C3C2=O)c(C)c1 (stereo not given),13,0.9,85*,1,-9,0.2
[N-]=[N+]=CC(=O)c1ccnc(C(=O)C=[N+]=[N-])c1,-5,1.1,5,11,29,1
O=c1oc2cc(Oc3c([N+](=O)[O-])cc(C(F)(F)F)cc3[N+](=O)[O-])ccc2c2c1CCCC2,33,0.7,-58,85*,106*,1.6
Clc1ccc(Cn2ncc3c(NCCN4CCOCC4)ncnc32)cc1,28,0.7,25,0,-1,0.7
